From PubChem BioAssay AID1863 (Southern Research Specialized Biocontainment Screening …, 2009)
Hit rate of the full screen: of about 300,000 compounds, about 480 (0.16%) were called active.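 How the source made its calls: active means inhibition over 29.93%, a cutoff 3 SD above the screen mean, later confirmed by dose response; inconclusive means inhibition over 29.93% but no dose response follow-up; inactive means inhibition at most 29.93% or unconfirmed.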 A selection follows. Potency and affinity values are given separately.

Assay: inhibitors of PhoP regulon expression, primary screen, Salmonella Typhimurium, GFP reporter (AID 1863);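 further: 0% = low Mg2+ inducing control and 100% = high Mg2+ repressing control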
Settings: S. Typhimurium PhoP-regulated promoter GFP reporter, 4 h; at 50 µM; hits give high values
For `C/C(=N\Nc1ncc(Cl)cc1Cl)c1ccccn1`, the inhibition was 9.66% (inactive). With `Cc1sc2ncnc(N/N=C/c3ccc(O)cc3)c2c1C` the inhibition was 11.1% (inactive). In the case of `Cc1sc2ncnc(Nc3ccccc3)c2c1C`, the inhibition is reported as 8.39% (inactive). In the case of `Cc1sc2ncnc(N/N=C/c3cccc(O)c3)c2c1C`, the inhibition is reported as -0.11% (inactive). With `C=CCN(c1ccc(C(=O)NCCCn2ccnc2)cc1)S(C)(=O)=O` the inhibition was 0.81% (inactive). With `Cc1ccc2c(=O)c(C(=O)c3ccc(F)cc3)cn(CC(=O)NCc3ccco3)c2n1` the inhibition was -4.56% (inactive). With `CCOC(=O)c1c(NC(=O)COC(=O)c2ccccn2)sc(C(=O)N(C)C)c1C` the inhibition was 2.57% (inactive). With `C/C(=N\NC(=O)c1ccccc1Cl)c1ccccn1` the inhibition was 5.97% (inactive). For `C/C(=N\NC(=O)c1cc(Br)ccc1O)c1ccccn1`, the inhibition was 3.69% (inactive). With `COc1ccc(CC(=S)NCCc2ccccc2)cc1` the inhibition was -4.36% (inactive). For `O=C(NC1CCCC1)C(c1ccccn1)N(Cc1ccc(F)cc1)C(=O)c1csnn1` (centres undefined), the inhibition was 0.43% (inactive). For `CCCCn1nnnc1NCc1cc(OC)c(OC)cc1OC`, the inhibition was 35.9% (inactive). With `CCCCCCSc1cc(-c2nc3ccc(Cl)cn3c2NCCCC)ccc1OC` the inhibition was -3.84% (inactive). With `COc1cc2ccc3c(CCN(C)C)cc(OC)c(OC)c3c2cc1OC` the inhibition was -2.35% (inactive). With `CC(=O)Oc1ccc(OC(C)=O)c(SCCCCCCl)c1` the inhibition was -1.06% (inactive). In the case of `O=C(Nc1ccc(S(=O)(=O)N2CCc3ccccc3C2)cc1)C1CCCO1` (centres undefined), the inhibition is reported as 13.2% (inactive). In the case of `CCCCCn1c(CCNC(=O)c2cccs2)nc2ccccc21`, the inhibition is reported as 11.2% (inactive). For `COc1ccccc1C(=O)OCc1ccc2sc(C)nc2c1`, the inhibition was 5.75% (inactive). With `C=CCNc1nc(Cl)nc(Nc2ccc([N+](=O)[O-])cc2)n1` the inhibition was 13.8% (inactive). In the case of `CC(C)c1cc(=O)n2[nH]c(SCc3ccccc3Cl)nc2n1`, the inhibition is reported as -7.54% (inactive). With `CCCOc1ccc(C(=O)NCCC(=O)NCCCC(=O)O)cc1` the inhibition was 8.01% (inactive). In the case of `CN(C)C/C(Cl)=C(\Cl)c1ccccc1`, the inhibition is reported as 4.69% (inactive). In the case of `NC(=O)c1c(NC(=O)c2ccc([N+](=O)[O-])o2)sc2c1CCCC2`, the inhibition is reported as -3.86% (inactive). For `CC(C)N1CCc2c(sc(NC(=O)c3ccc([N+](=O)[O-])o3)c2C(N)=O)C1`, the inhibition was 18% (inactive). In the case of `CN1CCc2c(sc(NC(=O)c3ccco3)c2C(N)=O)C1`, the inhibition is reported as -4.37% (inactive). In the case of `COC(=O)c1c(NC(=O)c2ccco2)sc2c1CCN(C(C)C)C2`, the inhibition is reported as 3.8% (inactive). In the case of `CC(C)(C)c1ccc(C(=O)N2CCN(C(=O)c3ccco3)CC2)cc1`, the inhibition is reported as 1.4% (inactive). With `Cc1nn(-c2ccccc2)c(N2CCCC2)c1C=O` the inhibition was -1.38% (inactive). In the case of `O=S(=O)(c1ccccc1)c1nc(-c2ccco2)oc1NCCCn1ccnc1`, the inhibition is reported as 5.16% (inactive). In the case of `CC(C)N(C(=O)COC(=O)[C@@H]1CC(O)CN1S(=O)(=O)c1ccc(C(C)(C)C)cc1)C(C)C` (some centres undefined), the inhibition is reported as 0.76% (inactive). In the case of `CC(=O)C[C@H]1c2cc(C(F)(F)F)ccc2S(=O)(=O)N1c1ccc(N(C)C)cc1`, the inhibition is reported as -9.83% (inactive). With `Cc1c(N2C(=O)c3ccc(Br)cc3C2=O)c(=O)n(-c2ccccc2)n1C` the inhibition was 2.78% (inactive). With `CCn1cc(C(=O)O)c(=O)c2cnc(N3CCN(C(=S)Nc4ccccc4)CC3)nc21` the inhibition was 5.11% (inactive). With `CCCCCCCC(=O)N1CCN(c2cc3c(cc2F)c(=O)c(C(=O)O)cn3CC)CC1` the inhibition was 9.66% (inactive). In the case of `CCCCCCCCC(=O)N1CCN(c2cc3c(cc2F)c(=O)c(C(=O)O)cn3CC)CC1`, the inhibition is reported as 1.94% (inactive). With `CCOC(=O)c1cn(CC)c2cc(N3CCN(C)CC3)c(F)cc2c1=O` the inhibition was 0.76% (inactive). For `C=CCNC(=S)N1CCN(c2ncc3c(=O)c(C(=O)O)cn(CC)c3n2)CC1`, the inhibition was 14% (inactive). In the case of `CCCCCCn1cc(C(=O)O)c(=O)c2cc(F)c(N3CCN(C(=O)OCC)CC3)cc21`, the inhibition is reported as 5.63% (inactive). In the case of `O=C(N/N=C1\CC2CC=CC12)c1ccccc1Cl` (centres undefined), the inhibition is reported as -4.57% (inactive). In the case of `CC1(C)C(=O)Nc2ccccc2N1C(=O)c1ccc([N+](=O)[O-])cc1`, the inhibition is reported as 7.48% (inactive). With `CCS(=O)(=O)N1CCCC(C(=O)NCC2CCCO2)C1` (centres undefined) the inhibition was 9.13% (inactive). In the case of `COCCn1c(SCc2nnc(-c3ccccc3)o2)nc2sc3c(c2c1=O)CCC3`, the inhibition is reported as 1.92% (inactive). In the case of `O=C(NCc1cccnc1)/C(=C/c1ccco1)NC(=O)c1ccccc1`, the inhibition is reported as -2.07% (inactive). In the case of `CCOc1ccc(C(=O)OCC(=O)NCCCc2ccccc2)cc1`, the inhibition is reported as -6.34% (inactive). With `COCCN1C=C2C(=O)C(C)(OC(=O)C3CCCC3)C(=O)C(c3ccccc3)=C2C=C1CCCC(=O)OC` (centres undefined) the inhibition was 0.275% (inactive). With `O=C(c1ccc(NS(=O)(=O)c2ccc3c(c2)OCCO3)cc1)N1CCCCC1` the inhibition was -6.01% (inactive). In the case of `Cn1cc(S(=O)(=O)NC2CCCCC2)c(=O)n(C)c1=O`, the inhibition is reported as -6.38% (inactive). With `Cc1cc(C)nc(/N=C(\N)N(Cc2ccccc2)Cc2ccccc2)n1` the inhibition was -3.9% (inactive). For `COc1ccc(/C=N/NS(=O)(=O)c2ccc(C)cc2)cc1OC(=O)c1ccccc1`, the inhibition was -3.56% (inactive). In the case of `O=C(O)c1cn(C2CC2)c2cc(N3CCN(S(=O)(=O)c4ccc5c(c4)OCCO5)CC3)c(F)cc2c1=O`, the inhibition is reported as 28.5% (inactive). In the case of `CCCCCCn1cc(C(=O)O)c(=O)c2cc(F)c(N3CCN(C)CC3)cc21`, the inhibition is reported as -2.32% (inactive). In the case of `CCN(C(=O)COC(=O)c1ccc(C)c(S(=O)(=O)N2CCCCC2)c1)C1CCS(=O)(=O)C1` (centres undefined), the inhibition is reported as -0.22% (inactive). With `CC(Oc1ccccc1)C(=O)N=C1SC2CS(=O)(=O)CC2N1c1cccc(F)c1` (centres undefined) the inhibition was -0.94% (inactive). For `COc1ccc(S(=O)(=O)N(C)c2ccc(C(=O)NCC3CCCO3)cc2)cc1` (centres undefined), the inhibition was 15.5% (inactive). With `CN(C)NC1CC(=O)N(c2ccccc2)C1=O` (centres undefined) the inhibition was -0.29% (inactive). For `CCOP(=O)(OCC)C(C)(C)NC(=O)c1cc([N+](=O)[O-])cc([N+](=O)[O-])c1`, the inhibition was -1.13% (inactive). For `O=C1C(O)=C(O)C(=O)c2ccccc21`, the inhibition was 9.48% (inactive). In the case of `O=C1Nc2ccccc2C1=O`, the inhibition is reported as 6.44% (inactive). For `COC(=O)C1=C(SC)N(c2ccccc2)C(c2ccccc2)CC1=O` (centres undefined), the inhibition was 11.8% (inactive).
